# Compounds with a hit are over-represented: about 19% of the library has one in this group of screens.
# KB-3-1 cytotox: qHTS assay for MDR1-selective chemotherapeutics: Primary screen using the parental adenocarcinoma cell KB-3-1. 400,000 tested, 1.4% active. AID 1347075, 2019. Potency, µM (top dose mostly 46.1 µM), hits mostly cytotoxic. KB-3-1 viability, CellTiter-Glo ATP luminescence, 72 h; note: nearly all actives have a fitted effect of over 60% in size
#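 Cytotoxicity in the drug-sensitive parental line KB-3-1 was scored as loss of CellTiter-Glo luminescence following 72 h incubation with compound. Values come from curve fitting of normalized concentration-response data.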
# KB-V1 cytotox: qHTS assay for MDR1-selective chemotherapeutics: Primary screen using the drug-selected MDR subline cells KB-V1. KB-V1 MDR cells viability, CellTiter-Glo, 72 h. Potency, µM (series often up to 46.1 µM), most hits filed as cytotoxic. 400,000 tested, 3.4% active; note: nearly all actives have a fitted effect of over 60% in size
#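 KB-V1 MDR subline cells in DMEM (phenol-red free, 10% FBS) exposed to compounds in qHTS concentration series for 72 h at 37 degrees C. Viability read by CellTiter-Glo luminescence; concentration-effect curves fitted after normalization and correction.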
# DT40 TDP1 CPT: qHTS for Inhibitors of human tyrosyl-DNA phosphodiesterase 1 (TDP1): qHTS in cells in presence of CPT; 420,000 tested, 12% active; chicken DT40 Tdp1-/-;hTDP1 cells + 20 nM CPT, ATP luminescence, 48 h; Potency, µM (series often up to 46.2 µM), inactives show at the highest dose activity change, negative = growth inhibition, actives largely listed as inhibitors; note: nearly all actives have a fitted effect of over 55% in size
#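 Cell growth measured by CellTiter-Glo luminescence after a minimum 48 h, 37 C compound exposure with 20 nM CPT in Tdp1-knockout DT40 cells stably expressing hTDP1, seeded 400/well; qHTS titration format.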
# HT1080 IDH1KD tx: qHTS for induction of synthetic lethality in tumor cells producing 2HG: qHTS for the HT-1080-IDH1KD cell line | 360,000 tested, 2% active | Potency, µM (highest dose often 46.1 µM), for inactives: top-dose activity, negative = toxicity, actives largely listed as cytotoxic | HT-1080 IDH1 knockdown viability, ATP luminescence, 48 h;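 note: 0% = DMSO wells and -100% = cell-free medium wells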
#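 Assay cells: HT-1080 with IDH1 knockdown, 750 per well, RPMI/5% FBS. Exposure: 48 h at 37 °C following 2 h pre-incubation. Read: CellTiter-Glo luminescence; fitted concentration-response, curve class assigned.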
# HT1080-NT tox: qHTS for induction of synthetic lethality in tumor cells producing 2HG: qHTS for the HT-1080-NT fibrosarcoma cell line; HT-1080-NT fibrosarcoma viability, CellTiter-Glo ATP luminescence, 48 h; Potency, µM (top dose mostly 46.1 µM), inactives show top-dose activity, negative = less viability, actives largely listed as cytotoxic; 360,000 tested, 1.6% active; AID 686970, 2013;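 note: NT is the 2HG producing partner of a matched IDH1 knockdown line; 0% = DMSO-treated cells and -100% = media-only wells without cells; nearly all actives have a fitted effect of over 55% in size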
#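 Compounds were tested in concentration-response format on HT-1080-NT cells for 48 hours at 37 degrees C. Cell viability came from CellTiter-Glo luminescence; curves were classified by r2, response magnitude and activity.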
# DT40 TDP1 no CPT: qHTS for Inhibitors of human tyrosyl-DNA phosphodiesterase 1 (TDP1): qHTS in cells in absence of CPT; DT40 Tdp1-/- hTDP1 cells, no CPT, ATP luminescence, 48 h; Potency, µM (doses to about 46.2 µM), inactives show at the highest dose activity change, negative = growth inhibition, most hits filed as inhibitors; 420,000 tested, 15% active; note: nearly all actives have a fitted effect of over 55% in size
#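 Growth kinetics read by CellTiter-Glo luminescence after ≥48 hr at 37 °C. Cells: DT40 Tdp1-/- stably carrying human TDP1, 400 per well, compound exposure in the absence of CPT (DMSO vehicle).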
# * = called active by the depositor; i = inactive; ? = inconclusive; / = not tested or not shown; [ ] = dose if it differs, or a comment. Calls come from the whole dose curve; as a rule, active = well fitted curve in the direction sought with a large enough effect; inconclusive = small, poorly fitted or top-dose-only effect, or another doubt; inactive = no such curve, though single readings can be large; an effect the other way counts as inactive or inconclusive. Unless noted, % is set by controls: 0 for no effect and ±100 for the full control effect; potency is the fitted concentration of half-maximal effect.
SMILES,KB-3-1 cytotox,KB-V1 cytotox,DT40 TDP1 CPT,HT1080 IDH1KD tx,HT1080-NT tox,DT40 TDP1 no CPT
COc1ccc(O)c(/C=N/NC(=O)CCC(=O)Nc2cccc(C)c2)c1,i,?,21µM*,?,?,21µM*
COc1cccc(Nc2nc(C(N)Cc3ccc(Cl)cc3)cs2)n1 (configuration not stated),i,i,6.5µM*,16µM*,23µM*,6.5µM*
CC1=C(C(=O)OC2CCCCCC2)C(c2ccc(Cl)cc2)CC(=O)N1 (configuration not stated),i,i,?,/,/,?
O=C(N/N=C/c1ccc(Cl)cc1)C1CC12CCC2 (configuration not stated),i,i,-10%,-5%,-1%,-26%
COc1ccc2oc(=Nc3cc(F)ccc3F)c(C(N)=O)cc2c1,7.3µM*,?,4.1µM*,?,?,4.6µM*
Cc1nc2scc(C)n2c(=O)c1S(=O)(=O)N1CCN(c2ccc([N+](=O)[O-])cc2)CC1,i,i,-2%,3%,0%,8%
COc1ccc(C(=O)Nc2ccccc2C(=O)Nc2ccncc2)cc1,?,?,?,-2%,-14%,16µM*
Cn1cc([N+](=O)[O-])c(C(=O)NC2CCCC2)n1,i,?,-11%,5%,1%,-9%
Cc1ccc(S(=O)(=O)NCC(c2ccc(N(C)C)cc2)N2CCc3ccccc32)cc1C (configuration not stated),i,i,?,/,/,23µM*
CCOC(=O)c1sc(NC(C)=O)nc1C,i,i,?,-4%[9.24 µM],-7%,-25%
CC(=O)C1=NN(c2ccccc2)C(c2cccs2)N1c1ccc(N(C)C)cc1 (configuration not stated),?,i,2.2µM*,2.5µM*,7.1µM*,4µM*
Cc1ccc(SCCNC(=O)c2ccc([N+](=O)[O-])c(C)c2)cc1,i,i,-12%,4%,2%,-28%
Cc1ccsc1C(=O)N1CCN(c2ncc(C(F)(F)F)cc2Cl)CC1,?,?,12µM*,-18%,-16%,15µM*
O=C(COc1ccccc1C(=O)Nc1ccccc1)Nc1cccc(Cl)c1,/,/,18µM*,-17%,-27%,18µM*
CN1CCC(CC(C(=O)N2CCCC2)(c2ccccc2)c2ccccc2)C1 (configuration not stated),i,i,23µM*,-12%,-14%,?
CC1CCCN(c2ccc(C(=O)NCc3ccc4c(c3)OCO4)cc2[N+](=O)[O-])C1 (configuration not stated),i,?,?,4%,7%,?
O=c1cc(-c2ccccc2)cc(-c2ccccc2)n1O,i,i,21µM*,?,-29%,16µM*
COc1cccc2sc(N(CCN(C)C)C(=O)c3ccc4c(c3)CCCC4)nc12,i,i,?,-15%,-3%,?
COc1ccc(Cn2cccc(NC(=O)Nc3cccc(OC)c3)c2=O)cc1,?,i,?,-2%,-1%,?
CCCCOC(=O)C1=C(C)Nc2nnnn2C1c1ccccc1Cl (configuration not stated),i,?,?,?,?,13µM*
COc1ccc(-n2c(-c3ccco3)nc3c(cnn3-c3ccccc3Cl)c2=O)cc1,i,i,?,/,/,?
O=C(c1cccc(S(=O)(=O)N2CCN(c3ccc(F)cc3)CC2)c1)N1CCCC(C(F)(F)F)C1 (configuration not stated),?,?,3.3µM*,?,16µM*,4.1µM*
COc1ccc(C2/C(=C(/O)c3ccc(C)cc3)C(=O)C(=O)N2c2ccccn2)cc1OC (configuration not stated),i,?,4%,0%,17%,0%
Nc1cc(N)cc(Cc2ccccc2)c1,i,i,-13%,0%,8%,-10%
Cc1nsc(Nc2ccccc2)c1C#N,i,i,-25%,-4%,7%,?
SMILES,KB-3-1 cytotox,KB-V1 cytotox,DT40 TDP1 CPT,HT1080 IDH1KD tx,HT1080-NT tox,DT40 TDP1 no CPT
c1ccc(Sc2ncnc3c2oc2ccccc23)cc1,i,i,2%,-8%,-15%,-14%
O=C(Cn1cnc(S(=O)(=O)N2CCCC2)c1)Nc1ccc(OC(F)(F)F)cc1,?,?,-19%,0%,0%,14%
O=C(Cn1nc(Cc2cccnc2)c2ccccc2c1=O)N1CCN(c2ccccn2)CC1,i,i,-17%,-3%,3%,-17%
O=C(Nc1nc(C2C3CC4CC(C3)CC2C4)cs1)c1cc2cc([N+](=O)[O-])ccc2oc1=O (configuration not stated),i,i,12µM*,-2%,3%,9.2µM*
Cc1cccc(Cn2cc(C(=O)c3ccccc3)c(=O)c3cc4c(cc32)OCO4)c1,i,i,?,/,/,?
O=C1Nc2ccc(Br)cc2C12NNc1ccccc1O2 (configuration not stated),?,i,?,?,-27%,18µM*
COc1ccc(C)cc1NC(=O)c1sc2nc(C)nc(N3CCOCC3)c2c1C,i,i,6%,6%,-1%,?
Cc1ccc(S(=O)(=O)c2nc(-c3ccccc3Cl)oc2NCCCN2CCOCC2)cc1,i,i,?,15%,-3%,26µM*
COc1ccccc1CNC(=O)c1cc(S(=O)(=O)N2CCN(c3ccccc3)CC2)ccc1Cl,i,4.6µM*,?,-12%,-13%,?
Cc1ccc2c(COC(=O)c3ccccc3Cl)cc(=O)oc2c1,i,i,9%,10%,1%,-9%
CCOC(=O)C1CCN(CCC(=O)Nc2ccccc2OC)CC1,i,i,-22%,/,/,-4%

# Screening data (PubChem)
